From PubChem BioAssay (NCI)
Compounds without any hit were thinned out: in the full panel of roughly 79,000, 15% have a hit. A number with no mark means an inactive call. Activity calls are given as the source filed them. Cut-off read from the data, not from the text of the source: active = growth inhibition above about 70%; inactive = the rest.

Assay: NCI Yeast Anticancer Drug Screen. Data for the rad50 strain (AID 155);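 note: 0% = growth of vehicle-only cultures of the same strain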
Settings: S. cerevisiae rad50 strain growth inhibition; at 5.0 µM (retest, dose inferred, filed as 0.5); hits give high values
Summary of the method: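 Inhibition values express reduced yeast growth in compound-treated cultures relative to vehicle-treated controls.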

Compound | growth inhibition
O=C1c2ccc3ccccc3c2CCC1[n+]1ccc2ccccc2c1 (stereo unspecified) | 1%
Cc1cc(NC(=S)SCc2ccc(Cl)cc2)c([N+](=O)[O-])cc1C | 65%
N#CC(O)C(Br)(Br)Br (stereo unspecified) | -3%
C[CH2][Ge]([CH2]C)[CH2]C.C[CH2][Ge]([Cl])[CH2]C.C[CH2][Ge][CH2]C | 19%
COC1C(=[N+]=[N-])C(=O)NC(=O)N1C1OC(COC(c2ccccc2)(c2ccccc2)c2ccccc2)C(O)C1O (stereo unspecified) | 63%
CC(=O)Oc1ccc(C)c(C(C)C(Cl)(Cl)Cl)c1 (stereo unspecified) | 0%
OC(c1ccccc1)c1cccc(Br)c1 (stereo unspecified) | -2%
CC/C(=C1\C=CC(=O)S1)C(CC)c1ccc(OC(C)=O)cc1 (stereo unspecified) | -14%
COc1ccc(/C=C2/C(=O)NC3SC=C(c4cccc([N+](=O)[O-])c4)N23)cc1 (stereo unspecified) | 8%
O=C1O/C(=C2\OC(=O)c3ccccc32)c2ccccc21 | 9%
Clc1ncccc1-n1cccc1/C=N\N=C/c1cccn1-c1cccnc1Cl | 5%
Clc1nc2cc3nc(Cl)c(Cl)nc3cc2nc1Cl | 18%
CC(=O)c1c2c(cc3c1CC1(Cc4cc5c(cc4C1)C(=O)CCC5)C3)CCCC2 (stereo unspecified) | 34%
CCCCOS(=O)(=O)c1ccc(C)cc1 | -7%
C[N+]1(c2ccccc2)C=C(c2ccccc2)SC1=S (stereo unspecified) | 7%
COc1ccc(/C=N/N=c2\[nH][nH]/c(=N\N=C\c3ccc(OC)c4ccccc34)c3ccccc23)c2ccccc12 | 15%
CCCCCCCCCCCCCCCCN | 98% (active)
CCCCCCCCCCCC[S+](C)C | 31%
CP(=O)(c1ccccc1)c1ccccc1 | -20%
CCCCCCCCCCCC(=O)OC/C=C/COC(=O)c1ccccc1 | 2%
O=C(O)CCC(O)=C1S(=O)(=O)OCCOS1(=O)=O | -21%
CCOC(=O)C1SC(=Nc2cccc(Cl)c2C)N=C1C (stereo unspecified) | 22%

Same assay, conditions: S. cerevisiae rad50 strain growth inhibition; at 50.0 µM (retest, dose inferred, filed as 5.0); hits give high values

Compound | growth inhibition
CC(=O)NNc1nc(C)c(C(=O)NNC(=O)C(=O)Nc2c(C)cccc2C(C)C)s1 | 85% (active)
COc1cc(C2CC(=O)c3ccccc3O2)ccc1O (stereo unspecified) | 98% (active)
CCC1CCC2C3CC=C4CC(OC(C)=O)C(N)CC4(C)C3CCC12C (stereo unspecified) | 96% (active)
COc1ccccc1C1c2cc3c(cc2OC(N2CCOCC2)C1C)OCO3 (stereo unspecified) | 18%
O=C1C=C/C(=C(/c2ccc(O)c(O)c2)c2ccccc2S(=O)(=O)O)C=C1O | 0%
N#CSC#Cc1ccc(C#CSC#N)cc1 | 98% (active)
Cc1c2ccccc2c(CCl)c2ccc3ccccc3c12 | 98% (active)
Oc1ccc(C(=C(Br)c2ccccc2)c2ccc(O)cc2)cc1 | 98% (active)
Clc1ccc(/C=N/Nc2c3ccccc3nc3ccccc23)c(Cl)c1 | 84% (active)
CCCC#CCCOC(=O)c1cc([N+](=O)[O-])cc([N+](=O)[O-])c1 | 97% (active)
CCOc1ccc2c(c1)n([O-])c1ccccc1[n+]2=O | 98% (active)
COc1ccc(/C(Cl)=C(\c2ccc(OCCN(C)C)cc2)c2ccc(OC(=O)C(C)(C)C)cc2)cc1 | 23%
CCCCCCCCCCCCCCCCSC(=NC)NC | 99% (active)
N#Cc1ccc(Oc2nc3ccccc3nc2-c2ccccc2)cc1 | 21%
Cc1ccc2c(c1)nc1n2C(N)=Nc2ccccc2S1 | 47%
COc1cc(NCc2ccc3nc(-c4ccccc4)c(N)nc3c2)cc(OC)c1OC | -19%
O=C(OCCC1CCCCC1)c1cc([N+](=O)[O-])cc([N+](=O)[O-])c1 | 79% (active)
O=C1c2ccc3ccccc3c2CCC1[n+]1ccc2ccccc2c1 (stereo unspecified) | 57%
Cc1cc(NC(=S)SCc2ccc(Cl)cc2)c([N+](=O)[O-])cc1C | 95% (active)
N#CC(O)C(Br)(Br)Br (stereo unspecified) | 61%

Compound | growth inhibition
C[CH2][Ge]([CH2]C)[CH2]C.C[CH2][Ge]([Cl])[CH2]C.C[CH2][Ge][CH2]C | 96% (active)
COC1C(=[N+]=[N-])C(=O)NC(=O)N1C1OC(COC(c2ccccc2)(c2ccccc2)c2ccccc2)C(O)C1O (stereo unspecified) | 63%
CC(=O)Oc1ccc(C)c(C(C)C(Cl)(Cl)Cl)c1 (stereo unspecified) | 30%
OC(c1ccccc1)c1cccc(Br)c1 (stereo unspecified) | 67%
CC/C(=C1\C=CC(=O)S1)C(CC)c1ccc(OC(C)=O)cc1 (stereo unspecified) | 99% (active)
COc1ccc(/C=C2/C(=O)NC3SC=C(c4cccc([N+](=O)[O-])c4)N23)cc1 (stereo unspecified) | 6%
O=C1O/C(=C2\OC(=O)c3ccccc32)c2ccccc21 | 22%
Clc1ncccc1-n1cccc1/C=N\N=C/c1cccn1-c1cccnc1Cl | 98% (active)
Clc1nc2cc3nc(Cl)c(Cl)nc3cc2nc1Cl | 71% (active)
CC(=O)c1c2c(cc3c1CC1(Cc4cc5c(cc4C1)C(=O)CCC5)C3)CCCC2 (stereo unspecified) | 32%
CCCCOS(=O)(=O)c1ccc(C)cc1 | 15%
C[N+]1(c2ccccc2)C=C(c2ccccc2)SC1=S (stereo unspecified) | 86% (active)
COc1ccc(/C=N/N=c2\[nH][nH]/c(=N\N=C\c3ccc(OC)c4ccccc34)c3ccccc23)c2ccccc12 | 34%
CCCCCCCCCCCCCCCCN | 97% (active)
CCCCCCCCCCCC[S+](C)C | 52%
CP(=O)(c1ccccc1)c1ccccc1 | -17%
CCCCCCCCCCCC(=O)OC/C=C/COC(=O)c1ccccc1 | 23%
O=C(O)CCC(O)=C1S(=O)(=O)OCCOS1(=O)=O | 16%
CCOC(=O)C1SC(=Nc2cccc(Cl)c2C)N=C1C (stereo unspecified) | 83% (active)
